# Results as given in PubChem BioAssay AID651621 (National Center for Advancing Translational Sciences (NCATS), 2012).
# Activity calls are given as the source filed them.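 How the source made its calls: active means inhibition of 60% or more at 11 µM; inconclusive means inhibition from 30% up to under 60% at 11 µM; inactive means inhibition below 30% at 11 µM.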
# Target: Ubiquitin carboxyl-terminal hydrolase 1 (Homo sapiens) + WD repeat-containing protein 48 (Homo sapiens) (UniProt O94782+Q8TAF3)
# Sequence (O94782 whole entry, looked up): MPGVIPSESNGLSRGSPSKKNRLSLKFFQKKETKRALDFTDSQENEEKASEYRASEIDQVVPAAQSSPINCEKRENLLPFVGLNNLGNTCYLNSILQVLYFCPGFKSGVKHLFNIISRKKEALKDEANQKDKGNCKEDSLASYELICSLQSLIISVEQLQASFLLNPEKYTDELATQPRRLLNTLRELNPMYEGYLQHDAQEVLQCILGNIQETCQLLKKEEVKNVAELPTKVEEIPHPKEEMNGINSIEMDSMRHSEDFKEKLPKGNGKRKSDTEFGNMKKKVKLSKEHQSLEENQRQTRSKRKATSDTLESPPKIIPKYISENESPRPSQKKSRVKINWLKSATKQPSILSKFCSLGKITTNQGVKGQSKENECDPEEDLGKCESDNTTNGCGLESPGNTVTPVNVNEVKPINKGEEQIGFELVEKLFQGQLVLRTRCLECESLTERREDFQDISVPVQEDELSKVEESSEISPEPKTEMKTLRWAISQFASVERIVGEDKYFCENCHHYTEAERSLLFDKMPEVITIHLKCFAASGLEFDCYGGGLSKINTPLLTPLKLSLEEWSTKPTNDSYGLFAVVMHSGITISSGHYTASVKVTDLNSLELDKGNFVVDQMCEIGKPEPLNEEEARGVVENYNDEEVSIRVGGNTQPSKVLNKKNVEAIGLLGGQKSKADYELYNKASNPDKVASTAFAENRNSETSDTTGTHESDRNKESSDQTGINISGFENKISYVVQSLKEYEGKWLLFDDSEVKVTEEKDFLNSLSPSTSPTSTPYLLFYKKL
# Sequence (Q8TAF3 whole entry, looked up): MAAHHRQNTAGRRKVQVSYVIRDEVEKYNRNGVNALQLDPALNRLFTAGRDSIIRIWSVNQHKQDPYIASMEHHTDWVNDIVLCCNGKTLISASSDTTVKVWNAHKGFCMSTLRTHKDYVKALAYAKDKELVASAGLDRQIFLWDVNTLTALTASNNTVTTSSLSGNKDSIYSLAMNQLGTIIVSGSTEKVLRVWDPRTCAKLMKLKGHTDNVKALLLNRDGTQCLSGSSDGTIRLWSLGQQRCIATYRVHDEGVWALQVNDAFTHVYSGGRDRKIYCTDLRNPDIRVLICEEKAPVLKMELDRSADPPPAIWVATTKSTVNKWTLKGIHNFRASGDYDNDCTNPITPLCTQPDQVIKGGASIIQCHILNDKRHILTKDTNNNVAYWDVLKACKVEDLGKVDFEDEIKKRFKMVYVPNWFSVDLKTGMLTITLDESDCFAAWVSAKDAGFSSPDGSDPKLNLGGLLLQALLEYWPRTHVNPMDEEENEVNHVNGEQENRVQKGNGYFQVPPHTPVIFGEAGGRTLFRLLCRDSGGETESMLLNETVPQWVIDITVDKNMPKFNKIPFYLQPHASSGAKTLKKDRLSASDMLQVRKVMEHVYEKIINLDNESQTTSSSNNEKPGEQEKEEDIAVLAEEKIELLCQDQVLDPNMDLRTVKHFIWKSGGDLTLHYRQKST
# Assay: Inhibitors of USP1/UAF1: SAR in USP1/UAF1 diubiquitin SDS-PAGE gel assay
# Conditions: purified USP1/UAF1, K63 diubiquitin cleavage, at 11 µM, stronger effect = higher value
# From the text: Deubiquitinating enzymes (DUBs) are a class of enzymes that can cleave isopeptide bond formed between the C-terminal carboxylate of ubiquitin and a lysine side-chain amino group on the target protein. Among them, ubiquitin specific proteases (USPs) constitute the largest DUB family. Human USPs are emerging as promising targets for pharmacological intervention because of their connection to a number of human diseases, including prostate, colon and breast cancer (1, 2), pediatric acute lymphoblastic leukemia (3), and familial cylindromatosis (4). The advantage of inhibiting USPs lies in the potential specificity of therapeutic intervention that can lead to better efficacy and reduce nonspecific side effects. In a collaboration between the University of Delaware and the NIH Chemical Genomics Center, a high-throughput screen assay was developed to screen for USP1/UAF1 inhibitors (5). This assay is a orthogonal assay that tested for activity in a USP1/UAF1 diubiquitin SDS-PAGE gel assay. NIH Chemical Genomics Center [NCGC] […]
# The inhibition assay contains 100 nM for USP1/UAF1, 2 microM K63 linked diubiquitin, and inhibitors at varied concentrations (0.08 microM - 114 microM). […] The intensity of the individual diubiquitin and monoubiquitin band was quantified using Quantity One 4.3.1 (Biorad, Hercules, CA). The percentage of the conversion was determined and used to calculate the reaction rate. […]
row,Structure (SMILES),inhibition
1,Cc1cnc(-c2ccccc2C(C)C)nc1NCc1ccc(-n2ccnn2)cc1,98.5% (active)
